About 83,000 compounds went through this panel and 20% of them were active in at least one assay; those are over-represented in the sample as a whole.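 Negative percent growth values reflect cell death: -40 means 40% of the cells present at the start died, and -100 means all died.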 Active and inactive are the calls of the source. How the source made its calls: active means growth percent below 10; inactive means the rest.
How the values were obtained:
Assay in all cases: NCI-60 one-dose screen, 48 h (100 = growth as untreated, 0 = no growth, -100 = all killed)
[1] = tested on: SR leukemia; details: 10 µM
[2] = tested on: RPMI-8226 leukemia; details: 10 µM
[3] = tested on: OVCAR-8 ovarian; details: 10 µM
[4] = tested on: OVCAR-5 ovarian; details: 10 µM
[5] = tested on: OVCAR-4 ovarian; details: 10 µM
[6] = tested on: SK-OV-3 ovarian; details: 10 µM
[7] = tested on: IGROV1 ovarian; details: 10 µM
[8] = tested on: OVCAR-3 ovarian; details: 10 µM
[9] = tested on: HS 578T breast; details: 10 µM
[10] = tested on: NCI/ADR-RES ovarian; details: 10 µM
[11] = tested on: T-47D breast; details: 10 µM
[12] = tested on: BT-549 breast; details: 10 µM
[13] = tested on: MDA-MB-435 melanoma; details: 10 µM
[14] = tested on: SW-620 colon; details: 10 µM
[15] = tested on: HCT-116 colon; details: 10 µM
[16] = tested on: KM12 colon; details: 10 µM
[17] = tested on: MCF7 breast; details: 10 µM unless noted
[18] = tested on: HCC-2998 colon; details: 10 µM

Measured: growth

CCC(C)(C)C1CCC(O)CC1 (centres undefined)
inactive: [1] 102% | [2] 101% | [3] 102% | [4] 92.5% | [5] 107% | [6] 103% | [7] 107% | [8] 104% | [9] 101% | [10] 96.7% | [11] 97.5% | [12] 96.6% | [13] 112% | [14] 101% | [15] 98.9% | [16] 96%

OCC1OC(OC2C(O)C(CO)OC2(CO)OC2OC(CO)C(O)C(O)C2O)C(O)C(O)C1O (centres undefined)
inactive: [1] 106% | [2] 97.9% | [3] 113% | [4] 107% | [5] 100% | [6] 108% | [7] 123% | [8] 121% | [9] 110% | [10] 107% | [11] 110% | [12] 105% | [13] 111% | [14] 111% | [15] 97.8% | [16] 109%

OCC(O)C(O)C(O)C(O)/C=N/O (centres undefined)
inactive: [1] 102% | [2] 94.9% | [3] 97.6% | [4] 109% | [5] 104% | [6] 87.2% | [7] 107% | [8] 113% | [9] 103% | [10] 103% | [11] 87.4% | [12] 91.5% | [13] 108% | [14] 99.6% | [17] 96.3% | [16] 101%

CSC(=N\N=C\c1ccc(N(C)C)cc1)/N=C/N(C)C
inactive: [1] 99% | [2] 92.3% | [3] 102% | [4] 95.5% | [5] 107% | [6] 106% | [7] 105% | [8] 112% | [9] 90.1% | [10] 119% | [11] 94.9% | [12] 113% | [13] 102% | [14] 83.8% | [17] 97% | [18] 108% | [16] 110%

CCCCC(=O)c1ccc(OC)cc1
inactive: [1] 92.2% | [2] 99.8% | [3] 97% | [4] 90.5% | [5] 116% | [6] 111% | [7] 101% | [8] 114% | [9] 95.2% | [10] 105% | [11] 110% | [12] 102% | [13] 98.7% | [14] 101% | [15] 101% | [18] 116% | [16] 104%

CC(C)CCOC(=O)c1ccccc1
inactive: [1] 107% | [2] 118% | [3] 99.4% | [4] 105% | [5] 107% | [6] 104% | [7] 102% | [8] 107% | [9] 105% | [10] 107% | [11] 99.5% | [12] 102% | [13] 106% | [14] 108% | [17] 99.7% | [18] 110% | [16] 106%

Cc1cc2ccccc2c(O)c1C#N
inactive: [1] 108% | [2] 97.4% | [3] 99.7% | [4] 103% | [5] 114% | [6] 89.4% | [7] 114% | [8] 108% | [9] 108% | [10] 96% | [11] 88.8% | [12] 97.6% | [13] 108% | [14] 104% | [17] 99.3% | [15] 105% | [16] 105%

O=[N+]([O-])c1ccc(Sc2ccncn2)c([N+](=O)[O-])c1
active: [13] 8.62%
inactive: [1] 30.6% | [2] 40% | [3] 102% | [4] 96.3% | [5] 42.9% | [6] 102% | [7] 83% | [8] 63.7% | [9] 92.6% | [10] 58% | [11] 48.3% | [12] 74.9% | [14] 23% | [15] 20.1% | [16] 76.2%

CCOc1ccc(Br)cc1/C=N\N=C\c1cc(Br)ccc1OCC
inactive: [1] 92.4% | [2] 95.5% | [3] 95.6% | [4] 107% | [5] 113% | [6] 117% | [7] 103% | [8] 96.8% | [9] 143% | [10] 120% | [11] 93% | [12] 108% | [13] 103% | [14] 101% | [17] 101% | [16] 94.2%

NCCC(=O)c1ccc(Cl)cc1
inactive: [1] 93.8% | [2] 110% | [3] 101% | [4] 118% | [5] 110% | [6] 95.7% | [7] 117% | [8] 105% | [9] 109% | [10] 103% | [11] 91.4% | [12] 109% | [13] 110% | [17] 110% | [15] 102% | [18] 97.6% | [16] 98.1%

CC(=O)c1ccc(C)c(N)c1
inactive: [1] 106% | [2] 101% | [3] 96.4% | [4] 102% | [5] 111% | [6] 98.6% | [7] 95.8% | [8] 108% | [9] 96.9% | [10] 91.2% | [11] 99.8% | [12] 94.7% | [13] 114% | [14] 101% | [17] 97.1% | [18] 108% | [16] 97%

O=[N+]([O-])c1ccc(CO)cc1
inactive: [1] 99.5% | [2] 112% | [3] 109% | [4] 105% | [5] 104% | [6] 93.7% | [7] 112% | [8] 113% | [9] 98.9% | [10] 107% | [11] 88.3% | [12] 105% | [13] 90.3% | [14] 102% | [17] 91.1% | [16] 105%

CC(O)COc1ccc(-c2ccccc2)cc1 (centres undefined)
inactive: [1] 94.4% | [2] 97.7% | [3] 108% | [4] 98.9% | [5] 111% | [6] 105% | [7] 115% | [8] 108% | [9] 106% | [10] 110% | [11] 94% | [12] 104% | [13] 104% | [14] 103% | [17] 100% | [16] 105%

COc1cc([C@@H]2c3cc4c(cc3[C@H](O)[C@H]3COC(=O)[C@H]23)OCO4)cc(OC)c1OC
inactive: [2] 29.7% | [3] 12.9% | [4] 40% | [5] 26.9% | [6] 24.4% | [7] 31.6% | [9] 26.9% | [11] 65.5% | [14] 24.5%
active: [1] -1.68% | [8] -42.8% | [10] 4.7% | [12] 7.33% | [13] -30.3% | [17] 5.76% | [15] 2.8% | [16] -4.78%

CCOc1ccc(I)cc1
inactive: [1] 114% | [2] 131% | [3] 96.7% | [4] 94% | [5] 109% | [6] 110% | [7] 117% | [8] 116% | [9] 111% | [10] 101% | [11] 114% | [12] 116% | [13] 112% | [17] 98.2% | [15] 102% | [18] 106% | [16] 95.2%

COC(=O)Nc1cccc(Cl)c1OC
inactive: [1] 101% | [2] 99.3% | [3] 106% | [4] 92.6% | [5] 111% | [6] 116% | [7] 110% | [8] 111% | [9] 95.4% | [10] 110% | [11] 104% | [12] 111% | [13] 101% | [14] 71.7% | [15] 107% | [18] 104% | [16] 111%

C[N+](C)=c1ccc2nc3c(cc(Nc4ccccc4)c4ccccc43)oc-2c1
inactive: [1] 22.1% | [2] 31.7% | [3] 54.4% | [4] 80.7% | [5] 21.3% | [6] 65.3% | [7] 67.3% | [9] 63.6% | [10] 57.3% | [11] 31.8% | [12] 41.7% | [13] 53.5% | [17] 32.5% | [15] 47.1% | [18] 75.6% | [16] 62.5%
active: [8] -28.6%

[O-][N+](=Nc1cccc(Cl)c1)c1cccc(Cl)c1
inactive: [1] 141% | [2] 81.9% | [3] 114% | [4] 88.3% | [5] 61.8% | [6] 110% | [7] 76.4% | [8] 111% | [9] 112% | [10] 99% | [11] 30.2% | [12] 73.1% | [13] 102% | [14] 90.4% | [15] 90.6% | [18] 63.1% | [16] 91.9%
